According to PubChem BioAssay (NCATS):
Results filed as inconclusive are left out. Active and inactive are the calls of the source. Calls come from the whole dose curve; as a rule, active = well fitted inhibition curve with a large enough effect; inconclusive = small, poorly fitted or top-dose-only effect; inactive = flat fitted curve, though single readings scatter.

Tests used:
[1] = molecular target: Glutathione peroxidase 1 (Homo sapiens) (UniProt P07203); assay: Primary qHTS Assay for Inhibitors of Recombinant Selenoprotein Glutathione Peroxidase 1 (GPX1) (AID 1845191); note: nearly all actives have a fitted effect of over 65% in size
How it was run: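 NADPH consumption tracked by fluorescence at 340/450 nm between t=0 and t=15 min, room temperature. Final mix: 10 nM GPX1, 100 nM glutathione reductase, 1 mM GSH, 0.5 mM NADPH, 0.5 mM cumene hydroperoxide, 0.01% BSA; 30 min compound–enzyme preincubation.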

[2] = molecular target: Phospholipid hydroperoxide glutathione peroxidase GPX4 (Homo sapiens) (UniProt P36969); assay: Primary qHTS Assay for Inhibitors of Recombinant Selenoprotein Glutathione Peroxidase 4 (GPX4) (AID 1845192); note: nearly all actives have a fitted effect of over 65% in size
How it was run: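 NADPH consumption followed by fluorescence at 340/450 nm, t=0 and after 15 min at room temperature. Reaction started with cumene hydroperoxide (0.5 mM final) after 30 min compound–GPX4 preincubation; final 200 nM GPX4, 100 nM GR, 1 mM GSH, 0.5 mM NADPH.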

[3] = molecular target: Luciferin 4-monooxygenase (Photinus pyralis) (UniProt P08659); assay: Primary firefly luciferase (FLuc) qHTS assay for identification of artifact compounds. (AID 1845220); note: nearly all actives have a fitted effect of over 60% in size
How it was run: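 FLuc 10 nM; luciferin 10 uM; ATP 10 uM; Tris-acetate pH 7.6, Mg-acetate 10 mM; 15 min RT preincubation; 5 min reaction; luminescence.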

Measured: Potency

Phospholipid hydroperoxide glutathione peroxidase GPX4 (Homo sapiens), sequence (P36969 whole entry, looked up): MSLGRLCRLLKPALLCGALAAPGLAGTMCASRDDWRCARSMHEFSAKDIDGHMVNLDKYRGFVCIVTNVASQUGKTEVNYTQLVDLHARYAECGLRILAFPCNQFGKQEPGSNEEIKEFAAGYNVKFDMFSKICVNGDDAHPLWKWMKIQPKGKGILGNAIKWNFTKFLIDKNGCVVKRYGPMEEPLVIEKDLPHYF
Glutathione peroxidase 1 (Homo sapiens), sequence (P07203 whole entry, looked up): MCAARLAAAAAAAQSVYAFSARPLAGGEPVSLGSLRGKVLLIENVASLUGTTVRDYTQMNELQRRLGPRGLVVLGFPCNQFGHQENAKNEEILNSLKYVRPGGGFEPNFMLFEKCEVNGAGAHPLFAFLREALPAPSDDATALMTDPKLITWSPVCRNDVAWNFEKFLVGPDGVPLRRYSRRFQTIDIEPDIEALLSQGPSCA

COc1ccc(N2CCN(CCCNC(=O)Cn3c(=O)c4cccn4c4c(C)ccnc43)CC2)cc1
inactive: all assays above

CC(NC(=O)CC(=O)O)C(=O)Nc1ccccc1C(N)=O (stereo unspecified)
inactive: all assays above

CC(=O)/C=C/C1(O)C(C)(C)CC(O)CC1(C)O (stereo unspecified)
inactive: all assays above

CC(O)C1NC(=O)C2CCCN2C1=O (stereo unspecified)
inactive: all assays above

CC1(C)CC[C@]2(C(=O)O[C@@H]3O[C@H](CO[C@@H]4O[C@H](CO)[C@@H](O)[C@H](O)[C@H]4O)[C@@H](O)[C@H](O[C@@H]4O[C@H](CO)[C@@H](O)[C@H](O)[C@H]4O)[C@H]3O)CC[C@]3(C)C(=CCC4[C@@]5(C)CC[C@H](O[C@@H]6OC[C@@H](O)[C@H](O)[C@H]6O)[C@@](C)(C(=O)O)C5CC[C@]43C)[C@@H]2C1 (stereo partly specified)
inactive: [1] | [2] | [3] inactive [at 11.6 µM]

OCC1=C[C@@H](O)[C@@H]2C=CO[C@@H](O[C@@H]3O[C@H](CO)[C@@H](O)[C@H](O)[C@H]3O)[C@H]12
inactive: all assays above

CC1(C)C[C@H](O)C[C@@]2(C)[C@H]1[C@H](O)C=C1COC(=O)[C@@]12O
inactive: all assays above

C=C(C)[C@H]1CC[C@]2(C(=O)O)CC[C@]3(C)C(CCC4[C@@]5(C)CCC(=O)C(C)(C)C5CC[C@]43C)C12 (stereo partly specified)
inactive: all assays above

CC(C)(O)C1OC1C1=CC(=O)C2(C)OC2C1O (stereo unspecified)
inactive: all assays above

CCC(=O)N1CCc2cc(OC)c(O)cc2C1
inactive: all assays above

CC/C=C\[C@H](O)[C@H](O)C1=C(C)C(=O)[C@]2(O1)C(=O)N[C@@](O)(C(=O)c1ccccc1)[C@@H]2O
inactive: all assays above

CC(C)=CCC/C(C)=C/CO[C@@H]1O[C@H](CO[C@@H]2OC[C@](O)(CO)[C@H]2O)[C@@H](O)[C@H](O)[C@H]1O
inactive: all assays above

O=C(c1ccc(Cl)c([N+](=O)[O-])c1)N1CCN(c2ccccc2F)CC1
inactive: all assays above

O=C(C[C@@H]1C(C(=O)O)=CO[C@@H](O[C@@H]2O[C@H](CO)[C@@H](O)[C@H](O)[C@H]2O)/C1=C\CO)OCCc1ccc(O)c(O)c1
inactive: all assays above

Cc1ccc(C)c(NC(=O)CNS(=O)(=O)c2ccc3[nH]c(=O)oc3c2)c1
inactive: all assays above

CC/C=C\CC1C(CC(=O)O)CCC1OC1OC(CO)C(O)C(O)C1O (stereo unspecified)
inactive: all assays above

COc1cc(/C=C/C(=O)O[C@@H]2C[C@](O)(C(=O)O)C[C@@H](O)[C@H]2O)ccc1O
inactive: all assays above

COc1cc(/C=C/CO[C@@H]2O[C@H](CO)[C@@H](O)[C@H](O)[C@H]2O)cc(OC)c1O[C@@H]1O[C@H](CO)[C@@H](O)[C@H](O)[C@H]1O
inactive: all assays above

Nc1nc(COC(=O)c2ccc([N+](=O)[O-])cc2)nc(Nc2ccccc2)n1
inactive: all assays above

O=C(O[C@H]1[C@H](Oc2ccc(O)cc2CO)O[C@H](CO)[C@@H](O)[C@@H]1O)c1ccccc1
inactive: all assays above

CCC/C=C/C=C/C1CC(O)C(O)C(=O)C1CO (stereo unspecified)
inactive: all assays above

C/C=C(\C)C(=O)OCC1OC(OCC2OC(OC3(CO)OC(CO)C(O)C3O)C(O)C(O)C2O)C(O)C(O)C1O (stereo unspecified)
inactive: all assays above

COC(=O)C1=C[C@@H](O)[C@@H](O)[C@H](O[C@@H]2O[C@H](CO)[C@@H](O)[C@H](O)[C@H]2OC(=O)/C=C/c2ccccc2)C1
inactive: all assays above

CCC1OC(=O)C(C)CC(C)C(=O)/C(C)=C/C(C)C(=O)/C=C/C1(C)O (stereo unspecified)
inactive: all assays above

COc1c2c(c(C)c3c1C(=O)OC3)OC1(C)CC(O)C34OC(OC)(CC(O)C3(C)C1C2)OC4(C)C (stereo unspecified)
inactive: all assays above

CC(O)CCc1ccc(O[C@@H]2O[C@H](CO)[C@@H](O)[C@H](O)[C@H]2O)cc1 (stereo partly specified)
inactive: all assays above

C=C1CC[C@H]2[C@@](C)(CCC(OC3OC(CO)C(O)C(O)C3O)[C@@]2(C)CO)C1C(=O)CC1=CCOC1=O (stereo partly specified)
inactive: all assays above
